{"source": "PubChem BioAssay AID463173", "about": "(ICCB-Longwood Screening Facility, Harvard Medical School, 2010)", "note": "Among all 52,000 compounds or so, about 1,700 (3.3%) were called active. Cut-off read from the data, not from the text of the source: active = survival mostly below about 52% (no sharp cut-off); inactive = mostly above about 56%. What follows is part of a selection rich in actives, with near analogues and random picks from the rest."}
{"tested_on": "Wild type", "assay": "growth inhibition of S. aureus wild type versus tarO mutant, primary screen, teichoic acid synthesis inhibitors, RN4220, OD600 (AID 463173)", "details": "S. aureus RN4220 wild type/DeltatarO growth, OD600, 18 h, stronger effect = lower value, screened at 18.75 µg/mL (by protocol)"}
{"smiles": "Cc1cccc(C(=O)Nc2cccc(OCc3cc(=O)n4ccccc4n3)c2)c1", "survival": "72% (inactive)"}
{"smiles": "CCOC(=O)c1c(C)oc2c1cc(NS(=O)(=O)c1ccc(C)cc1)c1ccccc12", "survival": "86% (inactive)"}
{"smiles": "CCCn1c(N2CCN(C(=O)Nc3ccc(OC)cc3)CC2)nc2ccccc21", "survival": "94% (inactive)"}
{"smiles": "CCCN(CCC)CCCNC(=O)C1CCC(CNS(=O)(=O)c2ccc(NC(C)=O)cc2)CC1", "note": "(stereo not given)", "survival": "66% (inactive)"}
{"smiles": "COc1ccc(NC(=O)c2c(NC(=O)c3ccncc3)sc3c2CCC(C(C)(C)C)C3)cc1", "note": "(stereo not given)", "survival": "47% (inactive)"}
{"smiles": "Cc1cccc(NC(=O)c2c(NC(=O)c3cccs3)sc3c2CCC(C)C3)c1", "note": "(stereo not given)", "survival": "75% (inactive)"}
{"smiles": "COc1cccc(-c2cc(C(F)(F)F)nc(NCc3ccc(F)cc3)n2)c1", "survival": "0% (active)"}
{"smiles": "CN(Cc1ccccc1)S(=O)(=O)c1nnc(NC(=O)c2cccc(Cl)c2)s1", "survival": "-1% (active)"}
{"smiles": "CCc1ccc(NC(=O)c2oc3c(c2C)-c2[nH]ncc2CC3)cc1", "survival": "59% (inactive)"}
{"smiles": "COc1cc(CNc2ccc3c(c2)ncn3C(C)C)cc(OC)c1OC", "survival": "66% (inactive)"}
{"smiles": "Cc1[nH]n2c(=O)cc(-c3ccccc3Cl)nc2c1-c1ccccc1", "survival": "-13% (active)"}
{"smiles": "Fc1ccc(CNc2nc(-c3ccccc3)cc(C(F)(F)F)n2)cc1", "survival": "-3% (active)"}
{"smiles": "Cc1nc2nc(NCc3ccc(Br)cc3)[nH]n2c(=O)c1Cc1ccccc1", "survival": "63% (inactive)"}
{"smiles": "COc1ccc(CCN2C(=O)c3[nH]nc(-c4ccccc4O)c3C2c2ccc(OC)cc2)cc1", "note": "(stereo not given)", "survival": "58% (inactive)"}
{"smiles": "Cc1ccc(C)c(N2CCN(S(=O)(=O)c3cc(-c4cc(C)no4)ccc3C)CC2)c1", "survival": "73% (inactive)"}
{"smiles": "COc1ccc(OC)c(-c2cc(C(=O)NCc3ccc(Cl)cc3)no2)c1", "survival": "85% (inactive)"}
{"smiles": "Cn1c(C(=O)NCc2ccc(F)cc2)cc2cc(S(=O)(=O)N3CCCCC3)ccc21", "survival": "131% (inactive)"}
{"smiles": "CCOC(=O)c1c(NC(=O)C(C)Oc2ccccc2F)sc(C(C)=O)c1C", "note": "(stereo not given)", "survival": "65% (inactive)"}
{"smiles": "Cc1ccc(-c2noc(CNC(=O)c3ccc(C(C)(C)C)cc3)n2)cc1", "survival": "89% (inactive)"}
{"smiles": "CSc1nc2sc3c(c2c(=O)n1-c1ccccc1C)CCCC3", "survival": "99% (inactive)"}
{"smiles": "Cc1ccc(-c2cc3ncc4c(n3n2)-c2cc(Cl)ccc2OC4)cc1", "survival": "97% (inactive)"}
{"smiles": "CCc1cccc(CC)c1NC(=O)C(CC)n1nc(C)n2c(cc3cc(C)ccc32)c1=O", "note": "(stereo not given)", "survival": "73% (inactive)"}
{"smiles": "Cc1ccnc(NC(c2cccc(O)c2)c2ccc3ccc(C)nc3c2O)c1", "note": "(stereo not given)", "survival": "74% (inactive)"}
{"smiles": "CCN(CC)c1cc(C)c2cc(NC(=O)/C=C/c3ccc(C)cc3)ccc2n1", "survival": "68% (inactive)"}
{"smiles": "CC1CC(C)N(C(=O)c2cc(-c3ccccc3)on2)C(C)C1", "note": "(stereo not given)", "survival": "129% (inactive)"}
{"smiles": "COc1ccc(-n2c(=O)c3sc4ccccc4c3n(Cc3ccccc3)c2=O)cc1", "survival": "81% (inactive)"}
{"smiles": "COc1ccc2sc(N)nc2c1", "survival": "115% (inactive)"}
{"smiles": "COc1ccc(N2CC(NC(=O)c3ccc(S(=O)(=O)N4CCCC4)cc3)CC2=O)cc1", "note": "(stereo not given)", "survival": "118% (inactive)"}
{"smiles": "CCCc1ccc(OCC(=O)Nc2sc(C(=O)OCC)c(C)c2C(=O)OCC)cc1", "survival": "92% (inactive)"}
{"smiles": "COc1ccccc1NC(=O)c1cnc(SCC(=O)N2CCOCC2)n(C)c1=O", "survival": "77% (inactive)"}
{"smiles": "CN1CCN(CCCNC(=O)c2cnn(-c3ccc(F)cc3)c2-n2cccc2)CC1", "survival": "84% (inactive)"}
{"smiles": "CC1Oc2ccccc2N(CC(=O)NCc2ccccc2)C1=O", "note": "(stereo not given)", "survival": "105% (inactive)"}
{"smiles": "Cc1ccc(CCNC(=O)c2sc3ncccc3c2-n2c(C)ccc2C)cc1", "survival": "75% (inactive)"}
{"smiles": "Cc1cc(Cl)ccc1NC(=O)Cn1nc(C)c2c(C)n(-c3ccccc3)nc2c1=O", "survival": "45% (inactive)"}
{"smiles": "Cc1c(CNC(C)CCc2ccccc2)c(C(=O)O)c(C)n1Cc1ccc(F)cc1", "note": "(stereo not given)", "survival": "93% (inactive)"}
{"smiles": "CCn1c(NCc2ccc(OC)c(OC)c2)nc2ccccc21", "survival": "127% (inactive)"}
{"smiles": "Cc1nc2c(c(C)nn2-c2ccccc2)c(C)c1CCC(=O)Nc1ccccc1", "survival": "87% (inactive)"}
{"smiles": "COc1ccc(N2CC(NC(=O)c3ccco3)CC2=O)cc1", "note": "(stereo not given)", "survival": "49% (inactive)"}
{"smiles": "CC(C)(C)C1CCc2c(sc(NC(=O)c3cccc(Cl)c3)c2C(N)=O)C1", "note": "(stereo not given)", "survival": "75% (inactive)"}
{"smiles": "CCCCCNC(=O)c1ccc2c(c1)nc(C)n2-c1cccc(C)c1", "survival": "-2% (active)"}
{"smiles": "CCc1ccc(CN(Cc2ccco2)c2cnc(S(C)(=O)=O)nc2C(=O)Nc2c(C)cccc2C)cc1", "survival": "70% (inactive)"}
{"smiles": "Cc1cccc(-c2noc(-c3ccc(N4CCN(C)CC4)c([N+](=O)[O-])c3)n2)c1", "survival": "-3% (active)"}
{"smiles": "Cc1cccc(N2CCN(c3cc(C)nc4c(-c5ccc(Cl)cc5)c(C)nn34)CC2C)c1", "note": "(stereo not given)", "survival": "74% (inactive)"}
{"smiles": "CCOC(=O)Cc1c(C)nc2cc(C)nn2c1C", "survival": "106% (inactive)"}
{"smiles": "CCCCCn1c(CCNC(=O)c2cccc(C)c2)nc2ccccc21", "survival": "2% (active)"}
{"smiles": "COCCCNC(=O)C(=O)NCC(c1ccc2c(c1)OCO2)N1CCOCC1", "note": "(stereo not given)", "survival": "87% (inactive)"}
{"smiles": "COc1ccc(OC)c(-n2cnc3cc(C(=O)NC4CCCC4)ccc32)c1", "survival": "72% (inactive)"}
{"smiles": "COc1ccc(N2CCN(CC(=O)c3ccc(OC)c(OC)c3)CC2)cc1", "survival": "106% (inactive)"}
{"smiles": "CCOc1ccccc1-c1nnc(SCc2ccc(Cl)cc2)o1", "survival": "-14% (active)"}
{"smiles": "CCc1cccc(-n2c(C)nc3c(cnn3-c3ccc(Cl)cc3)c2=O)c1", "survival": "-2% (active)"}
{"smiles": "CC1CCc2c(sc3nnn(Cc4ccccc4Cl)c(=O)c23)C1", "note": "(stereo not given)", "survival": "16% (inactive)"}
{"smiles": "O=C(NCC1CCN(Cc2ccccc2F)CC1)Nc1ccc(F)c(Cl)c1", "survival": "73% (inactive)"}
{"smiles": "CCOc1ccc(-n2c(SCC(=O)Nc3cc(C)ccc3C)nc3c([nH]c4ccccc43)c2=O)cc1", "survival": "59% (inactive)"}
{"smiles": "O=C(NCCCN1CCN(c2ccccc2F)CC1)c1cc2c(s1)-c1ccccc1OC2", "survival": "11% (active)"}
{"smiles": "COc1ccc(CNc2oc(-c3ccc(COc4ccc(OC)cc4)o3)nc2C#N)cc1", "survival": "129% (inactive)"}
{"smiles": "CCCc1ccc(OCC(=O)Nc2sc3c(c2C(=O)OC)CCCCC3)cc1", "survival": "43% (inactive)"}
{"smiles": "O=c1cc(O)c2ccccc2[nH]1", "survival": "135% (inactive)"}
{"smiles": "Cc1ccccc1C(=O)Nc1sc2c(c1C(=O)O)CCC(C(C)(C)C)C2", "note": "(stereo not given)", "survival": "6% (active)"}
{"smiles": "CC(=O)N1c2c(cc(Br)cc2S(=O)(=O)NCc2ccccc2Cl)CC1C", "note": "(stereo not given)", "survival": "73% (inactive)"}
{"smiles": "COc1ccc(-c2nc(CCNC(=O)c3cccs3)cs2)cc1OC", "survival": "159% (inactive)"}
{"smiles": "COc1cccc(-c2cc(C(=O)NCc3ccccc3)no2)c1", "survival": "85% (inactive)"}
{"smiles": "CC1CCN(c2nc3ccccc3nc2SCC(=O)Nc2ccccc2C(C)C)CC1", "survival": "-16% (active)"}
{"smiles": "CCc1ccccc1NC(=O)CN1C(=O)CCSc2ccc(S(=O)(=O)N3CCCC3)cc21", "survival": "124% (inactive)"}
{"smiles": "CCOCCCNC(=O)c1ccc2c(=O)n(CCc3ccccc3)c(=O)[nH]c2c1", "survival": "79% (inactive)"}
{"smiles": "CC(CCc1ccccc1)NC(=O)CSc1n[nH]c(-c2ccccc2)n1", "note": "(stereo not given)", "survival": "71% (inactive)"}
{"smiles": "Cc1ccc(-c2cc(C(=O)Oc3ccc(C#N)cc3)no2)cc1C", "survival": "82% (inactive)"}
{"smiles": "O=C1NC(=O)C(Nc2cccc3ccccc23)S1", "note": "(stereo not given)", "survival": "104% (inactive)"}
{"smiles": "NC(=O)C1CCN(c2nc(C3CC3)nc3c2nnn3Cc2ccccc2Cl)CC1", "survival": "108% (inactive)"}
{"smiles": "O=C(CSc1nc(-c2ccc(F)cc2)cc(C(F)(F)F)n1)NCc1ccccc1", "survival": "84% (inactive)"}
{"smiles": "C=CCNC(=O)Nc1c[nH]c2ccccc2c1=O", "survival": "111% (inactive)"}
{"smiles": "CCOc1ccc(S(=O)(=O)N(CC(=O)NCc2ccccc2OC)c2ccccc2)cc1", "survival": "58% (inactive)"}
{"smiles": "CCOC(=O)c1c(C)[nH]c(C)c1S(=O)(=O)N1CCC(C(=O)NCc2ccccc2)CC1", "survival": "55% (inactive)"}
{"smiles": "CCOc1cc(CNC(=O)C2CCN(c3nc4ccccc4[nH]3)CC2)cc(OCC)c1OCC", "survival": "-3% (active)"}
{"smiles": "COc1ccc(NC(=O)CCc2nc3cccnc3n2-c2ccccc2)c(OC)c1", "survival": "68% (inactive)"}
{"smiles": "Cc1nnc(SCc2cc(=O)n3c(C)cccc3n2)s1", "survival": "81% (inactive)"}
{"smiles": "CCOC(=O)c1ccc(NC(=O)c2noc3c2CCCC3)cc1", "survival": "-2% (active)"}
{"smiles": "CCOc1ccc(NC(=O)Cn2nc(Cc3ccncc3)c3ccccc3c2=O)cc1", "survival": "108% (inactive)"}
{"smiles": "Cc1cc(C)nc(N2CCC(C(=O)Nc3nnc(C(C)C)s3)CC2)n1", "survival": "107% (inactive)"}
{"smiles": "O=C(Nc1ccc(F)cc1F)C(Cc1ccccc1)N1Cc2ccccc2C1=O", "note": "(stereo not given)", "survival": "-6% (active)"}
{"smiles": "CCCc1nnc(NC(=O)Cc2coc3ccc(C(C)C)cc23)s1", "survival": "99% (inactive)"}
{"smiles": "COc1ccc(C(=O)Nc2ccc(N3CCN(c4ccccc4)CC3)c(C(=O)O)c2)cc1", "survival": "83% (inactive)"}
{"smiles": "O=C(CSc1nnc(-c2ccc(Br)cc2)n1-c1ccccc1)c1ccccc1", "survival": "97% (inactive)"}
{"smiles": "CCOC(=O)c1ccn(-c2nc(-c3cccc(OC)c3)cc(C(F)(F)F)n2)n1", "survival": "48% (inactive)"}
{"smiles": "c1ccc(CNc2nnnn2-c2ccccc2)cc1", "survival": "106% (inactive)"}
{"smiles": "CCCc1nn2c(=O)cc(COC(=O)c3ccc(NC(=O)COc4ccccc4F)cc3)nc2s1", "survival": "121% (inactive)"}
{"smiles": "CCCN1C(=O)c2[nH]nc(-c3ccccc3O)c2C1c1cccc(OCc2ccccc2)c1", "note": "(stereo not given)", "survival": "42% (inactive)"}
{"smiles": "CCCN(CCC)CCNC(=O)Cn1cc2c(n1)-c1c(oc(C(=O)N3CCCC3)c1C)CC2", "survival": "106% (inactive)"}
{"smiles": "CC(C)CCNc1ncnc2c1nnn2Cc1ccccc1", "survival": "111% (inactive)"}
{"smiles": "O=C(CSc1nc2cc3ccccc3cc2[nH]1)Nc1ccc(F)cc1", "survival": "76% (inactive)"}
{"smiles": "CNC(=O)C1CCC(Cn2c(=O)[nH]c3ccsc3c2=O)CC1", "note": "(stereo not given)", "survival": "80% (inactive)"}
